Data as given in PubChem BioAssay (EPA / NIEHS).
Records with an inconclusive call do not appear. The source made the active and inactive calls. The calls were made as follows: active = hit-call score of the fitted dose curve at least 0.9, where 1 is the maximum; inconclusive = response in the unintended direction; inactive = score below 0.9.

Columns and labels:
[1] = target: human Opioid Receptor Delta 1 (Opiate D1), OPRD1 (gene 4985) (UniProt P41143); assay: NVS_GPCR_hOpiate_D1: NovaScreen (NVS) G Protein-Coupled Receptor Assay for human Opioid Receptor Delta 1 (Opiate D1) (AID 2283280)
Chain of human Opioid Receptor Delta 1 (Opiate D1), OPRD1 (gene 4985) (P41143 whole entry, looked up): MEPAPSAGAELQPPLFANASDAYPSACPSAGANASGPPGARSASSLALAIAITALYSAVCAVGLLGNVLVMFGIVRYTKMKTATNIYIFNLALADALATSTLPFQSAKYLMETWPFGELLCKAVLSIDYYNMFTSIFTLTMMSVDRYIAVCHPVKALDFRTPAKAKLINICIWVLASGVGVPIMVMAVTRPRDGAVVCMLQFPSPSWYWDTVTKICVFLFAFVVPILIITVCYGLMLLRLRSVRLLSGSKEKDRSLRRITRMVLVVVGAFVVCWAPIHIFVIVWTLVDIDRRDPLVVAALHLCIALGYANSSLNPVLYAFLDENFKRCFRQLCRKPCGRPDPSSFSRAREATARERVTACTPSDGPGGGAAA
Method in brief: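 Membrane preparations from CHO cells bearing the human receptor were incubated 1 h with test chemical, and bound radioligand was counted after filtration. Actives from 25 uM duplicate screening were retested in concentration-response.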

[2] = target: human Opioid Receptor Mu (Opiate Mu), OPRM1 (gene 4988) (UniProt P35372); assay: NVS_GPCR_hOpiate_mu: NovaScreen (NVS) G Protein-Coupled Receptor Assay for human Opioid Receptor Mu (Opiate Mu) (AID 2283290);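 also: hits lower bound tracer signal versus DMSO meaning displacement of the ligand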
Chain of human Opioid Receptor Mu (Opiate Mu), OPRM1 (gene 4988) (P35372 whole entry, looked up): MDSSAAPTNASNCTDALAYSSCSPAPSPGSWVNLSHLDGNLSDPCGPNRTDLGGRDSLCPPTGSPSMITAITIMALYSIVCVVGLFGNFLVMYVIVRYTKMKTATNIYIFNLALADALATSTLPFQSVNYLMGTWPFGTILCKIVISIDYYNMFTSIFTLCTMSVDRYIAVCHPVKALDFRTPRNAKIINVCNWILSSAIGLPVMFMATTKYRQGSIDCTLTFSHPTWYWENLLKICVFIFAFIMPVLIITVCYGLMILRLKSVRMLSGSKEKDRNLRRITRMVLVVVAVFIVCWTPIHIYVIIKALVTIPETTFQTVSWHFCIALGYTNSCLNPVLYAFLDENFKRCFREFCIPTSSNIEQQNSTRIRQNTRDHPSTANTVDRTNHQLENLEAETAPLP
Method in brief: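 Here, radioligand binding to CHO-extracted receptor was measured after 2.5 h using filter-based scintillation detection. Initial single-concentration screening used 25 uM in duplicate with plate controls; confirmed actives went to concentration-response testing.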

[3] = system: rat Adrenergic, Alpha 1B Receptor (Adra1B), gene 24173; assay: NVS_GPCR_rAdra1B: NovaScreen (NVS) G Protein-Coupled Receptor Assay for rat Adrenergic, Alpha 1B Receptor (Adra1B) (AID 2283297)
Method in brief: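 Filter-binding radioligand competition on membranes from rat liver, read after 1 h by scintillation counting. Single-concentration duplicate screen at 25 uM, followed by concentration-response on actives, normalised to DMSO.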

[4] = target: human Orphanin, Opioid Related Nociceptin Receptor 1 (ORL1), OPRL1 (gene 4987) (UniProt P41146); assay: NVS_GPCR_hORL1: NovaScreen (NVS) G Protein-Coupled Receptor Assay for human Orphanin, Opioid Related Nociceptin Receptor 1 (ORL1) (AID 2283283)
Chain of human Orphanin, Opioid Related Nociceptin Receptor 1 (ORL1), OPRL1 (gene 4987) (P41146 whole entry, looked up): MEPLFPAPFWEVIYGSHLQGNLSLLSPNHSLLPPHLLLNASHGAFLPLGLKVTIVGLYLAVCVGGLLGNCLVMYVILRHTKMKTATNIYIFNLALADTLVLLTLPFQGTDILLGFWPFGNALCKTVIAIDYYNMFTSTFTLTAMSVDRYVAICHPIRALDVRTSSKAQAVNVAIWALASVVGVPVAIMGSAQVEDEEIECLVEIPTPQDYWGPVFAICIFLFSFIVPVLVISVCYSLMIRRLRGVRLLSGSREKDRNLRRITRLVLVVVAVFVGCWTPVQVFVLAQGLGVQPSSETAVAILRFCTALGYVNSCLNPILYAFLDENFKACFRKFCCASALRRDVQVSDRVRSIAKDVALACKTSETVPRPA
Method in brief: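 Cell-free binding using HEK293-derived receptor protein: radioligand displacement measured by filter scintillation 1 hour after dosing. Primary testing at 25 uM in duplicate, followed by singleton concentration series up to 50 uM; DMSO served as negative control.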

[5] = target: Muscarinic acetylcholine receptor M2 (Homo sapiens) (UniProt P08172); assay: NVS_GPCR_hM2: NovaScreen (NVS) G Protein-Coupled Receptor Assay for human Muscarinic, M2 Receptor (AID 2283273)
Chain of Muscarinic acetylcholine receptor M2 (Homo sapiens) (P08172 whole entry, looked up): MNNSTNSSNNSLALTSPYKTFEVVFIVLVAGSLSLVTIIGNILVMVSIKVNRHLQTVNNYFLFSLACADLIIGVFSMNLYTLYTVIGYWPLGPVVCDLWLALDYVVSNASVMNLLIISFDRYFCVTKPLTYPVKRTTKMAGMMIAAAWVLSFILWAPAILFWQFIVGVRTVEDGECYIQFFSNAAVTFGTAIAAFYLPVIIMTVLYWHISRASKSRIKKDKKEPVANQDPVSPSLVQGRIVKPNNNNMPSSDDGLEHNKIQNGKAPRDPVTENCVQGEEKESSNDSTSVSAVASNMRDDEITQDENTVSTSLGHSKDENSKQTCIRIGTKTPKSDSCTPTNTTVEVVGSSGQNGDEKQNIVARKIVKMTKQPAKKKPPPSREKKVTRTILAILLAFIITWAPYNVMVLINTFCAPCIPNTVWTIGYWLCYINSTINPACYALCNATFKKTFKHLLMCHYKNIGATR
Method in brief: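 Radioligand competition binding, cell-free, receptor from CHO; 1 h incubation; scintillation detection. Primary testing at 25 uM in duplicate.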

[6] = target: human Neurokinin, NK2 Receptor, TACR2 (gene 6865) (UniProt P21452); assay: NVS_GPCR_hNK2: NovaScreen (NVS) G Protein-Coupled Receptor Assay for human Neurokinin, NK2 Receptor (AID 2283278);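 also: actives reduce bound radioligand signal relative to DMSO baseline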
Chain of human Neurokinin, NK2 Receptor, TACR2 (gene 6865) (P21452 whole entry, looked up): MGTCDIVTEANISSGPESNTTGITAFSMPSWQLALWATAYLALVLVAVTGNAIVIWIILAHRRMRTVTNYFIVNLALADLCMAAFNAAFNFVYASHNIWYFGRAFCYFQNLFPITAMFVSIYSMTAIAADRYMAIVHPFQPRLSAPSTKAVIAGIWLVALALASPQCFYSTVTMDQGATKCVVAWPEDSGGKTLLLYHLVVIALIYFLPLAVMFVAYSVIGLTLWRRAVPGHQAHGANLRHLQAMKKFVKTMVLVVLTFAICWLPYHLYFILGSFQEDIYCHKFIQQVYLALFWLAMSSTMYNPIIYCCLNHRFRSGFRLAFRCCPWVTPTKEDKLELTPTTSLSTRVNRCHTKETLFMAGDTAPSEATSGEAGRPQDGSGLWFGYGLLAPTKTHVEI
Method in brief: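 Test chemicals displace a radioligand from receptor prepared from CHO cells in a cell-free format, read after 4 hours by scintillation counting on filters. Screening starts at 25 uM in duplicate, and active chemicals then go to concentration series.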

[7] = target: human Thromboxane A2 Receptor (TXA2), TBXA2R (gene 6915) (UniProt P21731); assay: NVS_GPCR_hTXA2: NovaScreen (NVS) G Protein-Coupled Receptor Assay for human Thromboxane A2 Receptor (TXA2) (AID 2283282);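 also: actives reduce bound radioligand signal relative to DMSO baseline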
Chain of human Thromboxane A2 Receptor (TXA2), TBXA2R (gene 6915) (P21731 whole entry, looked up): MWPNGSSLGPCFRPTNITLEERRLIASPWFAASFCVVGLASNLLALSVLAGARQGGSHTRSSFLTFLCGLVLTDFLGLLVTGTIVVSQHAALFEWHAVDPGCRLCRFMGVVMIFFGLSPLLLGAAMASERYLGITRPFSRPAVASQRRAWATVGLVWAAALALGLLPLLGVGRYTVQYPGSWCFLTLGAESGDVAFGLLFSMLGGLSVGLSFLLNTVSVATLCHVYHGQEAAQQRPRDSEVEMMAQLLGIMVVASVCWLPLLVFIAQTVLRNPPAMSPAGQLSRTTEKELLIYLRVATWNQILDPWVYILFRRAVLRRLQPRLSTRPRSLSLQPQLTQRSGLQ
Method in brief: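 Biochem binding, human platelets, cell-free; competitive radioligand displacement; 1 h; filter radiodetection. 25 uM duplicate primary, conc. series secondary; DMSO neg. ctrl.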

[8] = target: rat Adrenergic Receptor, Alpha 2 (Adra2), Non-selective Binding, Adra2a (gene 25083) (UniProt P22909); assay: NVS_GPCR_rAdra2_NonSelective: NovaScreen (NVS) G Protein-Coupled Receptor Assay for rat Adrenergic Receptor, Alpha 2 (Adra2), Non-selective Binding (AID 2283299)
Chain of rat Adrenergic Receptor, Alpha 2 (Adra2), Non-selective Binding, Adra2a (gene 25083) (P22909 whole entry, looked up): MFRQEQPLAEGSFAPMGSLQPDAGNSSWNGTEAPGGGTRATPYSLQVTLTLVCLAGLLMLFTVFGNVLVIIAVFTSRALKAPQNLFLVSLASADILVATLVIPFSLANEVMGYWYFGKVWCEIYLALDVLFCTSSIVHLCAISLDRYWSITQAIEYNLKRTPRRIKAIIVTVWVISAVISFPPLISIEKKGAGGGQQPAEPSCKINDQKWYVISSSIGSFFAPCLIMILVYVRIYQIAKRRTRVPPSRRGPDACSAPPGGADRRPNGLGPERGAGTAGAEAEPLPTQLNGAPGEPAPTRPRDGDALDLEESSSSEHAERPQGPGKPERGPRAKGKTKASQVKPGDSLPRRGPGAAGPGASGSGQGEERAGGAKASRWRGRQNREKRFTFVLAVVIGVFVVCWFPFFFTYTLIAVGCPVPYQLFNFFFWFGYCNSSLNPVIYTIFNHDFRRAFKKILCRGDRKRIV
Method in brief: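 Filter-based scintillation counting of radioligand binding to rat cortical membrane receptors, measured 1.25 hours post-dosing; loss of signal versus DMSO indicates displacement. Initial single-concentration duplicate at 25 uM, then concentration series.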

[9] = system: 5-hydroxytryptamine receptor 2C (pig); assay: NVS_GPCR_p5HT2C: NovaScreen (NVS) G Protein-Coupled Receptor Assay for pig Serotonin, 5-Hydroxytryptamine Receptor 2C (5HT2C) (AID 2283288)
Method in brief: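 Radioligand displacement on membranes from pig choroid plexus, detected by filter scintillation counting after 1 h. Tested first at a single 25 uM in duplicate, then in concentration-response for actives; DMSO served as baseline.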

[10] = target: Muscarinic acetylcholine receptor M3 (Homo sapiens) (UniProt P20309); assay: NVS_GPCR_hM3: NovaScreen (NVS) G Protein-Coupled Receptor Assay for human Muscarinic, M3 Receptor (AID 2283272)
Chain of Muscarinic acetylcholine receptor M3 (Homo sapiens) (P20309 whole entry, looked up): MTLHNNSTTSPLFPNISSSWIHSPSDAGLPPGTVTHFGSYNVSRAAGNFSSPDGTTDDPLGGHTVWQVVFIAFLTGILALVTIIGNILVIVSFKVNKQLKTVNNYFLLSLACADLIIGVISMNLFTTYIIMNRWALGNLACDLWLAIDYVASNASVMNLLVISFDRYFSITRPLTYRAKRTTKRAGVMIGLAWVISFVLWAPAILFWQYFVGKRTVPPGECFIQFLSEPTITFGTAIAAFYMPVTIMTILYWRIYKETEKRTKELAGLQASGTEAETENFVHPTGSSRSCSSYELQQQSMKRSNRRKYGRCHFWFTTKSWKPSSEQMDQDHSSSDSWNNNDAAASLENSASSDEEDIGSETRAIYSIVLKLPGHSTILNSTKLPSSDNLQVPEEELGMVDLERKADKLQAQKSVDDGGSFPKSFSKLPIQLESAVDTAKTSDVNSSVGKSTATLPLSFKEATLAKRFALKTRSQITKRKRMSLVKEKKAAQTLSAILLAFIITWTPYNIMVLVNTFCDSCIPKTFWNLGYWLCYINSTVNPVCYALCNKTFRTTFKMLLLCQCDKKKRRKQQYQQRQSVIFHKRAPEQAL
Method in brief: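 Radioligand displacement binding on human M3 receptor in CHO-derived membranes, 1 h incubation, filter-based scintillation counting. Primary screen in duplicate at 25 uM; actives followed up in concentration series; loss of signal versus DMSO.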

[11] = target: human Muscarinic, M4 Receptor, CHRM4 (gene 1132) (UniProt P08173); assay: NVS_GPCR_hM4: NovaScreen (NVS) G Protein-Coupled Receptor Assay for human Muscarinic, M4 Receptor (AID 2283274)
Method in brief: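 Filter-based scintillation counting of radioligand bound to CHO-expressed human M4 preparations after 1 h; loss of signal fitted versus DMSO. Initial duplicate testing at 25 uM, concentration-response follow-up for actives.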

[12] = target: Neuropeptide Y receptor type 2 (Homo sapiens) (UniProt P49146); assay: NVS_GPCR_hNPY2: NovaScreen (NVS) G Protein-Coupled Receptor Assay for human Neuropeptide Receptor Y2 (NPY2) (AID 2283277)
Method in brief: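 Chemicals were first tested in duplicate at 25 uM, then actives in singleton concentration series to 50 uM. Tracer binding to SK-N-MC-derived protein measured cell-free after 1 h via filter scintillation; signal loss relative to DMSO.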

[13] = target: rat Adrenergic, Alpha 1, Non-selective Receptor (Adra1), Adra1a (gene 29412) (UniProt P43140); assay: NVS_GPCR_rAdra1_NonSelective: NovaScreen (NVS) G Protein-Coupled Receptor Assay for rat Adrenergic, Alpha 1, Non-selective Receptor (Adra1) (AID 2283289)
Method in brief: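 Chemicals first screened in duplicate at 25 uM, then actives tested in concentration series up to 50 uM. Binding measured as displacement of radioligand from rat forebrain membrane receptors, 1 h, filtration with scintillation readout; DMSO baseline.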

[14] = target: human Purinergic Receptor P2Y, P2RY1 (gene 5028) (UniProt P47900); assay: NVS_GPCR_hPY2: NovaScreen (NVS) G Protein-Coupled Receptor Assay for human Purinergic Receptor P2Y (AID 2283281)
Method in brief: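 Filtration scintillation readout of radioligand displacement on U937 extract, measured 1 h post-dosing. Single 25 uM duplicate screen, then singleton concentration series to 50 uM for chemicals passing threshold; DMSO as baseline.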

[15] = system: guinea pig Atrionatriuretic Peptide Receptor A (ANPA), gene 100135578; assay: NVS_GPCR_gANPA: NovaScreen (NVS) G Protein-Coupled Receptor Assay for guinea pig Atrionatriuretic Peptide Receptor A (ANPA) (AID 2283291)
Method in brief: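 Displacement of specific radioligand from guinea pig cerebellum membranes was read by scintillation after 1 h. A duplicate single-point screen at 25 uM was followed by a concentration series up to 50 uM, analysed relative to DMSO.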

[16] = target: rat Corticotropin Releasing Factor Receptor (CRF), Crhr1 (gene 58959) (UniProt P35353); assay: NVS_GPCR_rCRF: NovaScreen (NVS) G Protein-Coupled Receptor Assay for rat Corticotropin Releasing Factor Receptor (CRF) (AID 2283300)
Method in brief: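 Single-concentration (25 uM, duplicate) radioligand binding on rat cortical membrane preparations, counted by scintillation after 2 h. Activity scored as signal loss relative to DMSO negative control.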

[17] = target: rat Gamma-Aminobutyric Acid Type B Receptor (GABBR), Gabbr1 (gene 81657) (UniProt Q9Z0U4); assay: NVS_GPCR_rGABBR: NovaScreen (NVS) G Protein-Coupled Receptor Assay for rat Gamma-Aminobutyric Acid Type B Receptor (GABBR) (AID 2283301)
Chain of rat Gamma-Aminobutyric Acid Type B Receptor (GABBR), Gabbr1 (gene 81657) (Q9Z0U4 whole entry, looked up): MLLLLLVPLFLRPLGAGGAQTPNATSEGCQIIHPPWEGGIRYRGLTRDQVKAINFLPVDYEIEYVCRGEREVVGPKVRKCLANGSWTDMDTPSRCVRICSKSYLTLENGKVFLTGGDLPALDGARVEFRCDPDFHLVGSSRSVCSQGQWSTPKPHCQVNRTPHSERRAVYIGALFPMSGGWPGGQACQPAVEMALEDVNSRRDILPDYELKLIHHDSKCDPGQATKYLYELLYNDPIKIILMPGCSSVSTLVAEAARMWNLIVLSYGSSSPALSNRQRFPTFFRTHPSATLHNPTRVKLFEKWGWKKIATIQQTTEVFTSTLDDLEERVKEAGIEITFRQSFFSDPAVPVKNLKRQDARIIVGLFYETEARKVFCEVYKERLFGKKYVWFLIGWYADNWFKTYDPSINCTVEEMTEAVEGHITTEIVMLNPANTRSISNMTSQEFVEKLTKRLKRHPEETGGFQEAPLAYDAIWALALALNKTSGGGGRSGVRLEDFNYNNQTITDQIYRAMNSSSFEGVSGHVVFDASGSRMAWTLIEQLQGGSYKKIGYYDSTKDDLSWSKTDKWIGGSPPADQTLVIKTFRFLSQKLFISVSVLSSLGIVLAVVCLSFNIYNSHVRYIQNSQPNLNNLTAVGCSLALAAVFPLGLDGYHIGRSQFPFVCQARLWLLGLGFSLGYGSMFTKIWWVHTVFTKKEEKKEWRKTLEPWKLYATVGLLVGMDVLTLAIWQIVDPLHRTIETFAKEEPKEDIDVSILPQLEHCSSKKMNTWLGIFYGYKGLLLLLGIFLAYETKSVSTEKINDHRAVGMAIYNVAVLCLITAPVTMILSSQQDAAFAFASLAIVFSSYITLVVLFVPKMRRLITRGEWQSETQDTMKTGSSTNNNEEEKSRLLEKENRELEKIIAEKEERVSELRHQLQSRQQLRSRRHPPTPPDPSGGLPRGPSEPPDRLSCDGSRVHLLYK
Method in brief: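 Rat cortical membrane preparation, competitive radioligand binding for 1 h with filtration and scintillation readout. Actives from duplicate single-point 25 uM screening proceeded to concentration series with 50 uM top concentration.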

[18] = target: rat Serotonin, 5-Hydroxytryptamine Receptor (5HT), Non-Selective Binding, Htr1a (gene 24473) (UniProt P19327); assay: NVS_GPCR_r5HT_NonSelective: NovaScreen (NVS) G Protein-Coupled Receptor Assay for rat Serotonin, 5-Hydroxytryptamine Receptor (5HT), Non-Selective Binding (AID 2283295)
Chain of rat Serotonin, 5-Hydroxytryptamine Receptor (5HT), Non-Selective Binding, Htr1a (gene 24473) (P19327 whole entry, looked up): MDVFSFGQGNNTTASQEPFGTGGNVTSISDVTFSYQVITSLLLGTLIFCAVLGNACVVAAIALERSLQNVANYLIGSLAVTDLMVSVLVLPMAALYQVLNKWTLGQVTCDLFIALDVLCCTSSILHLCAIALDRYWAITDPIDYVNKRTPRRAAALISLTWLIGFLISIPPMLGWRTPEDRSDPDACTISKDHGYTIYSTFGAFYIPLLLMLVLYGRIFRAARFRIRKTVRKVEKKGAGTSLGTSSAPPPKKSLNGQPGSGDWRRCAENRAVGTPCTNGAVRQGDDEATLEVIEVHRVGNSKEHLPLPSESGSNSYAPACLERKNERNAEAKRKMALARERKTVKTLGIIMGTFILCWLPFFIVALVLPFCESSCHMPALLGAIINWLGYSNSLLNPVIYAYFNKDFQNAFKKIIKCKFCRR
Method in brief: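 Rat cortex membrane preparation incubated 1 h with radioligand and test chemical; bound radioactivity counted after filtration. Screening began in duplicate at 25 uM with concentration-series follow-up; fitting relative to DMSO.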

[19] = target: mouse Cholecystokinin, CCK2 Receptor (CCKB), Cckbr (gene 12426) (UniProt P56481); assay: NVS_GPCR_mCKKBCentral: NovaScreen (NVS) G Protein-Coupled Receptor Assay for mouse Cholecystokinin, CCK2 Receptor (CCKB) (AID 2283293)
Method in brief: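 Mouse forebrain membrane preparation incubated 2 h with chemical and radioligand; bound radioactivity counted after filtration. Single-concentration duplicate screen at 25 uM, then concentration series to 50 uM max for hits, DMSO as baseline.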

[20] = target: human Neuropeptide Receptor Y1 (NPY1), NPY1R (gene 4886) (UniProt P25929); assay: NVS_GPCR_hNPY1: NovaScreen (NVS) G Protein-Coupled Receptor Assay for human Neuropeptide Receptor Y1 (NPY1) (AID 2283276)
Method in brief: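 Displacement of specific radioligand from NPY1 receptor of SK-N-MC origin, read by filtration and scintillation after 1 h. Compounds first tested at 25 uM in duplicate, then actives in concentration series; signal loss relative to DMSO.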

## CCCCN(CCCC)SN(C)C(=O)Oc1cccc2c1OC(C)(C)C2
[1]
  outcome: inactive
[2]
  outcome: inactive
[3]
  outcome: inactive

## O=C(O)C1C(C(=O)O)C2(Cl)C(Cl)=C(Cl)C1(Cl)C2(Cl)Cl (stereo not given)
[1]
  outcome: inactive

## CC1(C)CN=C(NN=C(/C=C/c2ccc(C(F)(F)F)cc2)/C=C/c2ccc(C(F)(F)F)cc2)NC1
[4]
  AC50: 37.2 µM (active)
[2]
  AC50: 6.5 µM (active)

## CSC(C)(C)C=NO
[5]
  outcome: inactive
[6]
  outcome: inactive
[1]
  outcome: inactive
[7]
  outcome: inactive
[2]
  outcome: inactive

## ClC1=C(Cl)C2(Cl)C3C(Cl)C(Cl)CC3C1(Cl)C2(Cl)Cl (stereo not given)
[1]
  outcome: inactive

## C/C(=N\NC(=O)Nc1cc(F)cc(F)c1)c1ncccc1C(=O)O
[7]
  outcome: inactive

## O=S1(=O)OCC2C(CO1)C1(Cl)C(Cl)=C(Cl)C2(Cl)C1(Cl)Cl (stereo not given)
[6]
  outcome: inactive

## CCCCC(CC)COP(=O)(Oc1ccccc1)Oc1ccccc1 (stereo not given)
[8]
  outcome: inactive

## Nc1ccc2ccccc2c1
[2]
  outcome: inactive

## Cc1ccc(O)cc1C
[9]
  AC50: 21.1 µM (active)
[2]
  outcome: inactive

## CCOP(=S)(Oc1ccc([N+](=O)[O-])cc1)c1ccccc1 (stereo not given)
[10]
  outcome: inactive
[11]
  outcome: inactive

## OCC1CO1 (stereo not given)
[2]
  outcome: inactive

## Nc1ccc(Cl)cc1
[12]
  outcome: inactive

## c1ccc2c(c1)Nc1ccccc1S2
[9]
  outcome: inactive
[13]
  outcome: inactive

## CC(=O)c1ccc(-c2ccccc2)cc1
[7]
  outcome: inactive

## Cc1ccc2c(c1N)C(=O)c1ccccc1C2=O
[7]
  outcome: inactive

## c1cc2c3c(cccc3c1)CC2
[2]
  outcome: inactive

## CCOP(=S)(OCC)SCn1nnc2ccccc2c1=O
[6]
  outcome: inactive

## CC(C)Nc1ccc(Nc2ccccc2)cc1
[5]
  AC50: 2.71 µM (active)
[6]
  AC50: 20 µM (active)
[8]
  AC50: 25 µM (active)

## CC(C)(C)c1ccccc1OP(=O)(Oc1ccccc1)Oc1ccccc1
[6]
  AC50: 17.2 µM (active)

## CCOP(=S)(OCC)SCSc1ccc(Cl)cc1
[6]
  outcome: inactive

## CCCCCCCc1ccc(O)cc1
[6]
  outcome: inactive

## O=c1ssc(Cl)c1Cl
[14]
  outcome: inactive
[2]
  AC50: 0.885 µM (active)

## N#Cc1c(-c2ccc(Cl)cc2)[nH]c(C(F)(F)F)c1Br
[7]
  AC50: 4.66 µM (active)
[2]
  outcome: inactive

## Cn1[nH]nnc1=S
[6]
  outcome: inactive

## CC(Cc1ccc(OCC(=O)O)cc1)NCC(O)c1csc(C(F)(F)F)n1 (stereo not given)
[15]
  outcome: inactive
[16]
  outcome: inactive
[17]
  outcome: inactive

## CCC1(c2ccccc2)C(=O)N=C(O)NC1=O (stereo not given)
[17]
  outcome: inactive

## Cc1cc(C)c(C(=O)P(=O)(c2ccccc2)c2ccccc2)c(C)c1
[6]
  AC50: 0.367 µM (active)

## CCOP(=S)(OCC)SCS(=O)(=O)CC
[2]
  outcome: inactive

## Cc1ccc([N+](=O)[O-])cc1C
[18]
  outcome: inactive

## CCCN(CCC)c1c([N+](=O)[O-])cc(C(C)C)cc1[N+](=O)[O-]
[2]
  outcome: inactive

## CCC(C)(C)c1ccc(O)cc1
[5]
  outcome: inactive
[2]
  AC50: 6.43 µM (active)
[19]
  outcome: inactive

## CC(C)(C)OOC(C)(C)C
[5]
  outcome: inactive
[1]
  outcome: inactive

## O=[N+]([O-])c1ccccc1
[15]
  outcome: inactive

## N#Cc1ccc(O)cc1
[7]
  outcome: inactive

## ClC(Cl)c1ccccc1
[20]
  AC50: 5.17 µM (active)
